This is an account of results in PubChem BioAssay AID1445 (SRMLSC, 2008).

Screen size: about 220,000 compounds; about 910 (0.41%) were called active. The entries come from a sample that favours actives as a whole. Results with a measured potency or affinity are listed apart. A number with no mark means an inactive call.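 The calls were made as follows: active = primary inhibition above the hit cutoff, then over 50% inhibition at one or more dose response concentrations (cut at about 23% in these data, passing the limit was not always enough); inconclusive = conflicting primary data, or primary hits not chosen for dose response; inactive = low primary inhibition, or under 50% at every dose.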

In the assay the target is Aminopeptidase N (Plasmodium falciparum (isolate 3D7)) (UniProt O96935). Briefly: P. falciparum M1AAP inhibitors, biochemical, fluorogenic H-Leu-NHMec substrate, 1536-well (AID 1445).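 Also: plate controls were DMSO full reaction for no effect and no enzyme background for full effect.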 As to conditions: recombinant M1AAP, H-Leu-NHMec fluorogenic kinetic assay; at 30 µM, stronger effect = higher value unless noted.
Aminopeptidase N (Plasmodium falciparum (isolate 3D7)), sequence (O96935 whole entry, looked up): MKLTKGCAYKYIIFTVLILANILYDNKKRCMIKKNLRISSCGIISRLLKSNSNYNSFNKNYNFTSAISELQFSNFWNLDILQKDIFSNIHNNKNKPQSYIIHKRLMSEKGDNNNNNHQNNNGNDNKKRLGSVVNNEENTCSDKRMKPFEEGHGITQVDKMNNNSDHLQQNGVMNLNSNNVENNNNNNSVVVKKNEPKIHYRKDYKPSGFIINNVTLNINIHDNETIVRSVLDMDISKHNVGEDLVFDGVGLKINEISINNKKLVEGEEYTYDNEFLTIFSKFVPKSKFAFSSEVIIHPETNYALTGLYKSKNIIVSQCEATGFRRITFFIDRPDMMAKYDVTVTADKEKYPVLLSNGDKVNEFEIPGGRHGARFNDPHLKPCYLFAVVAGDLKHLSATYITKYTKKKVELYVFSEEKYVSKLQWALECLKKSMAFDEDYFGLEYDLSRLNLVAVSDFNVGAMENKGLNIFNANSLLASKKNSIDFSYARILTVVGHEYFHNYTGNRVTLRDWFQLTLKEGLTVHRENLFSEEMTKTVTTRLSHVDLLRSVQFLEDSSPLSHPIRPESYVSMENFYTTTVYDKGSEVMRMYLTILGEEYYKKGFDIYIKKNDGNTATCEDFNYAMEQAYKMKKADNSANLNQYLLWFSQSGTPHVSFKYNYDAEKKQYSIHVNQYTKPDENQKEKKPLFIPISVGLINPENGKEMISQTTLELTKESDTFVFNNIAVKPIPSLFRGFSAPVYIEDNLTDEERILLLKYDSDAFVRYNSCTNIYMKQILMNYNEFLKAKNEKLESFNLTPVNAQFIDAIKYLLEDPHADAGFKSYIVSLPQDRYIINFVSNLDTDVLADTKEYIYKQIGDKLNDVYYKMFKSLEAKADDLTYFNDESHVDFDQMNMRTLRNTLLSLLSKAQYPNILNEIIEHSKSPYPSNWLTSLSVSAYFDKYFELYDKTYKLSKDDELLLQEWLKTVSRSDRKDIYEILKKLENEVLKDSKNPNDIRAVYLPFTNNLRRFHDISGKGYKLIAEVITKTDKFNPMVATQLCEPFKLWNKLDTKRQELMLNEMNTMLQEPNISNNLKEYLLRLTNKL
As usually defined, the inhibition is the relative decrease from the control value, in per cent. For `Cc1cccc(OCC(=O)NCC(=O)N/N=C/c2cccnc2)c1`, the inhibition is 8.13%.
The figure for `CCCc1cc(=O)oc2c(C)c(O)c(CN3CCCCC3)cc12` is -4.01%.
Next, `Cc1nc(SCC(=O)Nc2ccccc2)c2oc3ccccc3c2n1`: -7.15%.
`O=C(COc1ccc(Cl)cc1)NNC(=O)C(=O)N1CCCCC1`: the inhibition was 32.2%.
Next, `CC(C)c1ccc(S(=O)(=O)N2CCN(C(=O)c3ccco3)CC2)cc1`: 0.71%.
Next, `CCOc1ccccc1C1C(C(=O)OC)=C(N)OC2=C1C(=O)CCC2` (stereo not drawn): 3.31%; `CCCN(CC1CC1)C(=S)NC(=O)C1CC1`: 3.89%; `O=C1CC(c2ccccc2)Cc2nc3nc(C(F)(F)F)nn3cc21` (stereo not drawn): -1.32%.
Next, `COc1ccc(-c2cc(=Nc3c(C)n(C)n(-c4ccccc4)c3=O)c3ccccc3o2)cc1`: 10.6%.
For the compound `COc1ccc(C(=O)Nn2c(SCC(=O)NCc3ccco3)nc3ccccc3c2=O)cc1`, the inhibition was 1.81%.
The figure for `CCOC(=O)c1c(-c2ccc(F)cc2)csc1NC(=O)c1c(-c2ccccc2)noc1C` is 0.4%; for `Cc1ccc(-n2c(-c3ccco3)n[nH]c2=S)cc1` it is 0.43%.
On to `CC(C)COc1ccc(/C=C2/Sc3ccccc3C2=O)cc1`, for which the inhibition was -0.23%.
Next, `O=C(c1ccc2c(c1)OCO2)C1CCCN(C2CCN(CCc3ccccc3)CC2)C1` (stereo not drawn): 6.4%; `CN(CCNC(=O)CCCOc1cc(=O)n(C)c2ccccc12)Cc1ccccc1`: 2.96%; `CS(=O)(=O)c1ccc2nnn(OCC(=O)Nc3ccc(Br)cc3Br)c2c1`: 1.15%.
Next, `Cc1cc(C(=O)COC(=O)c2nccnc2N)c(C)n1C`: 6.62%; `CN(C(=O)c1ccccc1)C1(C)CCS(=O)(=O)C1` (stereo not drawn): -2.77%; `CC(=O)Nc1ccc(NC(=O)c2ccccc2S(=O)(=O)c2ccccc2[N+](=O)[O-])cc1`: 6.51%.
Next, `O=C(NCc1cccs1)C1CCN(S(=O)(=O)c2ccc3c(c2)OCCO3)CC1`: 23.4% (active); `CCC(=O)N/C(N)=N/c1nc(C)c2cc(C)c(C)cc2n1`: 7.6%.
In the case of `COc1ccc(CC(=O)N/N=C/c2ccc(-c3ccc(F)cc3)o2)cc1OC`, the inhibition was 6.71%.
The figure for `Cc1ccc(-c2c(C#N)c(N)n3c(nc4ccccc43)c2C#N)cc1` is 25.5% (active); for `COc1cc(C2C(C#N)=C(N)Oc3n[nH]c(-c4cccnc4)c32)cc(Br)c1O` (stereo not drawn) it is 17.3%.
Next, `COc1cc([N+](=O)[O-])ccc1-c1ccc(/C=N/NC(N)=O)o1`: 0.13%.
Next, `CC1CCC(C(C)C)C(OC(=O)COC(=O)c2cc(O)ccc2N)C1` (stereo not drawn): 6%; `COc1ccc(C(=O)/C(C#N)=N/Nc2ccc([N+](=O)[O-])cc2)cc1`: 3.64%.
Take `C=CCn1c(SCC(=O)C23CC4CC(CC(C4)C2)C3)nc(O)cc1=O`: the inhibition was 5.12%.
For the compound `Cc1ccsc1C1NC(=O)c2c(sc3c2CCCC3)N1` (stereo not drawn), the inhibition is -10.2%.
Regarding `CC(=O)Nc1ccc(S(=O)(=O)NCC(=O)OCC(=O)NC(=O)c2cccn2C)cc1`, the inhibition was 3.48%.
The figure for `COc1ccc(-c2cc(-c3cccnc3)c(C#N)c(N)n2)cc1` is 11.1%; for `CCC(=O)Oc1ccc2c(C)cc(=O)oc2c1C(=O)CC` it is 1.59%; for `Cc1ccc(C(=O)c2coc3ccc(O)c(Cl)c23)cc1` it is 2.57%.
The figure for `O=C(O)CC/C(=C\c1cccc(NC(=O)c2ccccc2Cl)c1)c1nc2ccccc2s1` is 18%; for `c1ccc(C2=Nn3c(nnc3-c3ccco3)SC2)cc1` it is 7.07%; for `CCOc1ccccc1-n1c(COc2ccccc2)nnc1SCC(N)=O` it is 6.25%.
Next, `CCc1c(C)[nH]n(-c2nc(-c3ccccc3)cs2)c1=O`: -3.51%; `O=C(N/N=C\c1ccc(-c2ccccc2[N+](=O)[O-])o1)C1COc2ccccc2O1` (stereo not drawn): 5.3%; `COc1ccc(CC(NC(C)=O)C(=O)NC2CCN(c3c(Cc4ccccc4)c(C)nc4ncnn34)CC2)c(OC)c1` (stereo not drawn): -2.17%.
With `C=CCNC(=O)/C(C#N)=C\c1cc(Cl)c(O)c(OCC)c1`, the inhibition is 1.82%.
The figure for `O=C(COC(=O)c1ccccc1NC(=O)c1ccco1)NCc1ccc2c(c1)OCO2` is -2.79%; for `Cc1ccc(NC(=O)C2=C(O)c3sccc3N(C)S2(=O)=O)cc1` it is 8.43%.
Next, `CN(C)c1ccc(/C=N/NC(=O)c2cccc(N3CCCC3=O)c2)cc1`: 4.11%; `C[C@H](NC(=O)c1nc[nH]c1C(=O)NCCCCCNC(=O)OC(C)(C)C)C(=O)OC(C)(C)C`: -4.42%.
Next, `O=C(N/N=C/c1ccco1)c1cccc(N2CCCC2=O)c1`: 2.43%; `O=C(OC1CCOC1=O)c1ccc(Cl)c(S(=O)(=O)N2CCCCC2)c1` (stereo not drawn): 1.33%; `COc1ccc(-c2[nH]c(-c3ccc(C)cc3)nc2SCC(=O)NC2CCCC2)cc1`: 1.57%.
`CS(=O)(=O)N1CCC(C(=O)NCc2ccc(F)cc2)CC1`: the inhibition is 12.5%.
The figure for `O=C1N(Cc2ccccc2)CCCC12CCCN(Cc1ccccc1)C2=O` is 8.22%; for `O=C(Cn1nc(Cl)nc1Cl)Nc1ccccc1` it is 0.91%; for `COc1c(O)cc2c(c1O)C(=O)CC(c1ccccc1)O2` (stereo not drawn) it is 4.17%.
For the compound `N#Cc1c(-c2ccccc2)nc(SCC(=O)Nc2nnc(C(F)(F)F)s2)[nH]c1=O`, the inhibition was 17.8%.
The figure for `O=C1NC(=S)N/C1=C\c1ccccc1OCc1ccc(C(=O)O)cc1` is 14.7%.
Next, `O=C1CC(N(Cc2ccco2)C(=O)Nc2ccc(F)cc2)C(=O)N1c1ccc(F)cc1` (stereo not drawn): 23.6% (active).
Next, `CCCCCOC(=O)C1C2C=CC3(CN(c4ccccc4C)C(=O)C13)O2` (stereo not drawn): 5.27%; `O=C(c1ccc(COCC(F)(F)F)o1)N1CCCCCC1`: -0.95%.
Take `COc1ccc(Br)cc1/C=N/NC(=O)C(c1ccncc1)N1CCOCC1` (stereo not drawn): the inhibition is -2.26%.
The figure for `Nn1c(SCC(=O)Nc2cc(S(=O)(=O)N3CCOCC3)ccc2Cl)nnc1-c1cccnc1` is 6.37%; for `O=C(CN1CCC(NC(=O)c2ccccc2F)CC1)NCc1ccc(F)cc1` it is 27.4% (active).
For the compound `CCOC(=O)CC(NC(=O)c1ccc(C)cc1)c1ccc(OC)cc1` (stereo not drawn), the inhibition is 5.77%.
In the case of `Cn1c(SCC(=O)N(Cc2ccccc2)C(C)(C)C)nc2ccccc21`, the inhibition was -3.33%.
For the compound `CCOC(=O)c1oc2ccccc2c1CN1CCN(C)CC1`, the inhibition was 0.88%.
In the case of `O=C(O)C(c1ccccc1)C1(O)CCCC1` (stereo not drawn), the inhibition is 16.5%.
Next, `CN(Cc1cnccn1)Cc1c(C(=O)N2CCc3ccccc3C2)nc2ccc(Cl)cn12`: 1.48%; `C=CCOC(=O)C(=O)/C=C/c1csc2ccccc12`: 1.93%; `CC(C(=O)O)N1C(=O)/C(=C/C=C/c2ccco2)SC1=S` (stereo not drawn): 10.5%.
Next, `O=C(NCc1ccccc1)C12CC3CC(CC(C3)C1)C2`: -3.07%.
The figure for `COc1cc(/C=N/NC(=O)C(Cc2c[nH]c3ccccc23)NC(=O)OCC(C)C)cc([N+](=O)[O-])c1OCc1ccccc1` (stereo not drawn) is 9.91%; for `CC(=O)c1sc(-c2ccccc2)cc1NS(=O)(=O)c1ccccc1` it is -0.36%; for `CCCn1c(CNc2ccccc2O)nc2ccccc21` it is 0.88%.
Turning to `COc1ccc(CNC(=O)CCCN2C(=O)c3ccccc3C2=O)cc1`, the inhibition was 1.01%.
Next, `COc1cc(CCC(=O)OCC(=O)Nc2ccccc2C(C)C)cc(OC)c1OC`: -3.32%; `CC(=O)N1CCN(Cc2nc3cc(NC(=O)c4cccc(Br)c4)ccc3n2C)CC1`: 4.84%; `CCOc1ccc(NC(=O)c2ccccc2OC)cc1`: 5.95%.
Next, `CCN(CC)CCOC(=O)c1ccc(N/C=C(/C#N)c2nc(-c3ccc(OC)cc3)cs2)cc1`: 4.36%; `CCCn1c(C)cc(/C=C(\C#N)C(=O)OCC(=O)NC(=O)NCC)c1C`: 8.1%.
As for `COc1ccccc1NC(=O)C1CCCN(S(=O)(=O)c2cnc[nH]2)C1` (stereo not drawn), the inhibition was 1.4%.
Next, `CCCS(=O)(=O)N1CCN(C(=O)c2ccco2)CC1`: 12.4%; `CC(C)(C)NC(=O)NC(=O)CN1CCN(c2cccc(Cl)c2)CC1`: -0.55%.
The figure for `O=C(NCc1ccc2c(c1)OCO2)C1CCCN1C(=O)Nc1ccccc1` (stereo not drawn) is 11.3%.
Next, `C=CCn1c(CNc2ccccc2)nnc1SCC(=O)N/N=C/c1ccccc1O`: 30.8%; `CCOc1cc(C2C3=C(CCCC3=O)N(C)C3=C2C(=O)CCC3)cc(Cl)c1O`: 18.7%.
With `COC(=O)/C(C#N)=C/c1ccc(-c2ccc(S(N)(=O)=O)cc2)o1`, the inhibition was -5.9%.
Next, `Cc1noc(NS(=O)(=O)c2ccc(NC(=O)c3ccc(OC(C)C)cc3)cc2)c1C`: 4.64%; `CCSc1nnc(NC(=O)CSc2c(Cl)cccc2Cl)s1`: 4.43%; `Cc1nn2c(N3CCOCC3)c3c(nc2c1-c1ccccc1)CCCC3`: 4.17%.
Regarding `CC1(C)Nc2ccccc2C(=O)N1NC(=O)c1ccccc1`, the inhibition is 22.7%.
Next, `O=C(Nc1scc(-c2ccccc2)c1C(=O)O)c1ccco1`: 13.6%.
